The list is not random: actives were taken first. Their share in the collection is about 3%.
Mcl1 Bid PPI = disrupts binding of human Mcl-1 to Bid peptide. Q07820. TR-FRET Mcl-1/Bid-Dy647 peptide binding, 1536-well. inhibition, % at 21.7 µM. 0.97% of 220,000 active. AID 1021;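 active = compounds that cut the binding signal by more than half at the single screening dose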;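 note: His-tagged Mcl-1 with europium anti-His antibody binding Bid BH3 peptide; 0% = Mcl-1 plus peptide wells and 100% = peptide-only wells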
Target sequence (Q07820 whole entry, looked up): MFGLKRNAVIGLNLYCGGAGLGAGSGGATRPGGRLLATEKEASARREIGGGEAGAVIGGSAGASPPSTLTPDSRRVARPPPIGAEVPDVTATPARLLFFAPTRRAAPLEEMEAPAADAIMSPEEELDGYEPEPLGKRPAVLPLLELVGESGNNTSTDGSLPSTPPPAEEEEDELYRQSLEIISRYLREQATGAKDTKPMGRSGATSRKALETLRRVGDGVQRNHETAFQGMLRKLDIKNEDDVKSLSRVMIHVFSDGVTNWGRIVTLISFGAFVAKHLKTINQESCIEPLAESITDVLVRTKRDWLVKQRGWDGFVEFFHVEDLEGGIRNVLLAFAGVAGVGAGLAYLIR
Mcl1-Noxa inh = Mcl-1/Noxa interaction inhibition; Q07820; TR-FRET Mcl-1/Noxa peptide binding, 2 h; 1.5% of 220,000 active; inhibition, % at 21.7 µM;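 active = compounds that cut the protein-peptide binding signal by more than 50% relative to plate controls in a single-dose test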;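 note: His-tagged Mcl-1 with rhodamine Noxa BH3 peptide and terbium anti-His antibody; 0% = Mcl-1 plus Noxa peptide wells and 100% = peptide-only wells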
14-3-3 Bad inh = disrupts binding of bovine 14-3-3 zeta to phospho-Bad peptide; TR-FRET 14-3-3zeta/Dy647-pBad peptide displacement, 1 h; inhibition, % at 21.7 µM; 0.71% of 220,000 active; AID 781; P63103;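 active = inhibition above about 70%, limit read from the data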;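 note: 0% = full 14-3-3 plus peptide FRET controls and 100% = background without 14-3-3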
Target sequence (P63103 whole entry, looked up): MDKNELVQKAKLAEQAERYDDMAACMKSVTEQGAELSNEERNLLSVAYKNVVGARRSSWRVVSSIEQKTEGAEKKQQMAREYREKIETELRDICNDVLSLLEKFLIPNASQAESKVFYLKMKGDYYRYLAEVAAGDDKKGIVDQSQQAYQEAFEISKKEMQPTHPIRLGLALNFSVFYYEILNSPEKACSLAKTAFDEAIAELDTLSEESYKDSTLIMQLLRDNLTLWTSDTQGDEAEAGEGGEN
Bim-Mcl-1 = human Bim-Mcl-1 interaction inhibition | Q07820 | Bead-based flow cytometry, Bim peptide-Mcl-1 binding | inhibition, % at 10 µM | 0.1% of 190,000 active; in the data active = inhibition above about 40%;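 note: 0% = no compound tracer wells and 100% = peptide blocker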
Arbovirus anti = antivirals against arbovirus infection. arbovirus infection cell-based antiviral screen. inhibition, % at 10 µM. 0.37% of 200,000 active. AID 1251; in the data active = inhibition above about 30%
Starred values were filed as active, the others as inactive; . = not tested or not shown; [ ] = another dose, or the depositor's remark.

SMILES | Mcl1 Bid PPI | Mcl1-Noxa inh | 14-3-3 Bad inh | Bim-Mcl-1 | Arbovirus anti
COc1ccc(CN2C(=O)c3cccnc3C2Nc2cc(Cl)c(OC)cc2OC)cc1 (centres undefined) | 90* | 39 | 92* | -5 | -1
CCCOC(=O)c1c(NC(=O)C2C3C=CC(C3)C2C(=O)O)sc2c1CCC(C)C2 (centres undefined) | -23 | 5 | -2 | -11 | -17
CCOC(=O)c1c(CS(=O)(=O)c2ccccc2)n(C)c2cc(Br)c(O)c(CN(C)C)c12 | -26 | 62* | 1 | 0 | 0
CN1CCN(c2cc(-c3ccccc3)nc3cc(-c4ccc(F)cc4)nn23)CC1 | 6 | 52* | -11 | 0 | 4
COC(=O)C1=C(C)N(Cc2ccco2)C(=O)N[C@@H]1c1cccc(C(F)(F)F)c1 | -11 | 19 | -2 | -1 | 32*
Cc1cc(C)c2c(c1)c(C)cc1nnc(SCC(=O)c3cccs3)n12 | -15 | -3 | 73* | -3 | 2
CCc1nn2cc(C(=O)c3cc(C)ccc3O)cnc2c1-c1ccc(F)cc1 | -40 | 18 | -1 | 42* | 7
CCOc1cc2[nH]c(=S)n(CCC(=O)NCc3ccco3)c(=O)c2cc1OCC | -6 | -3 | -4 | -1 | -3
CCOC(=O)C1C(c2cccs2)NC(=O)N(C)C1(O)C(F)(F)F (centres undefined) | 61* | 0 | -13 | -1 | 20
Cn1/c(=N/NC(=O)c2ccccc2F)sc2ccccc21 | -13 | 5 | 10 | 0 | -5
COc1ccc(C2CC(c3cccs3)=NN2S(C)(=O)=O)cc1OC (centres undefined) | -25 | -10 | -8 | -1 | 3
Cc1ccccc1-n1c(SC/C(O)=C(\C#N)c2nc3ccccc3[nH]2)nnc1-c1ccncc1 | -46 | 19 | -3 | -1 | -2
CC(=O)CSc1nnc(Cc2ccc3c(c2)OCO3)o1 | -5 | 8 | 1 | -6 | -4
O=C(COC(=O)CCCc1nc2ccccc2s1)Nc1ncc(Cl)cc1Cl | -24 | 28 | -8 | -5 | 2
O=C(Nc1ccc(S(=O)(=O)N2CCCCCC2)cc1)c1ccc(Br)o1 | -13 | 32 | 5 | -8 | 2
Nc1cc2c(cc1[N+](=O)[O-])OCCO2 | -52 | 9 | -6 | -3 | 0
O=C(COC(=O)c1cc(-c2ccco2)nc2ccccc12)NCc1ccccc1 | -6 | 37 | -4 | 0 | 6
CCCCCNc1nc2ccccc2nc1NS(=O)(=O)c1cccs1 | 31 | 5 | -7 | 3 | 32*
CCCCC(=O)NCc1ccc(Cl)cc1 | 3 | 16 | 0 | -3 | 4
CCS(=O)(=O)N1CCCC(C(=O)NC2CCCC2)C1 (centres undefined) | -13 | 3 | 89* | -1 | 8
O=C(NCc1ccco1)c1ccc(-c2csnn2)cc1 | -22 | -14 | 2 | . | .
CCN(CC)C(=O)CSc1nc2ccc(NC(=O)CSc3nccn3C)cc2s1 | 4 | 56* | -14 | 14 | 2
CCc1cc(C(=O)c2ccc(OC)cc2)c(NC(=O)CC(C)(C)CC(=O)O)s1 | -12 | -14 | 2 | . | .
Cc1ccc(NC(=O)c2cc(N3C(=O)CCC3=O)ccc2N2CCOCC2)cc1 | -4 | 2 | -7 | 0 | 3
CC1=NN2C(=N)/C(=C\c3ccc(SCc4ccccc4)o3)C(=O)N=C2S1 | -35 | 27 | . | 2 | 35*
SMILES | Mcl1 Bid PPI | Mcl1-Noxa inh | 14-3-3 Bad inh | Bim-Mcl-1 | Arbovirus anti
CCOC(=O)c1ccc(N=Nc2c(C)c(C#N)c(O)[nH]c2=O)cc1 | -22 | 88* | 6 | -2 | -10
Cc1nn(-c2ccccc2)c(Cl)c1/C=N/NC(=O)c1ccncc1 | 5 | -9 | -7 | . | .
CC#C[C@]1(O)CC[C@H]2[C@@H]3CCC4=CC(=O)CCC4=C3[C@@H](c3ccc(N(C)C)cc3)C[C@@]21C | -24 | 67* | 4 | 0 | -10
O=C(Cc1ccccc1)Nc1ccc(N2CCCC2)cc1 | -56 | 82* | . | -2 | -2
O=C(c1ccccn1)N(Cc1cccs1)C1(C(=O)NC2CCCCC2)CCCCC1 | -11 | 11 | -12 | -2 | 0
Cc1ccc2c(c1)c1cccc3c1n2CCN3CCC(N)=O | -71 | 67* | 32 | 4 | -13
COc1ccc(NC(=O)CN(C)CC(=O)Nc2ccccc2SC)cc1 | 51* | 18 | 24 | -3 | 0
O=C(CN1CCCCC1)Nc1ccccc1-c1ccccc1 | -15 | 11 | -4 | -4 | -1
Cc1nn(C(=O)c2ccco2)c(C)c1Br | -12 | 20 | 3 | -2 | 6
O=C(NC(=S)Nc1ccc2c(c1)OCCO2)c1ccccc1F | 68* | 33 | -2 | -3 | 4
CC(=O)Nc1cccc(OCC(=O)Nc2ccccc2)c1 | -5 | -22 | 5 | -8 | 1
CC(=O)Nc1ccc(NC2=C(Cl)C(=O)c3ccccc3C2=O)cc1 | -23 | 40 | 0 | -4 | -37
CCOC(=O)c1cn(CC)c2ccc(S(=O)(=O)N3CCC(C)CC3)cc2c1=O | 19 | 43 | 1 | -2 | 6
COc1ccc(-c2ccc(C#N)c(SCC(=O)Nc3sc4c(c3C#N)CCC4)n2)cc1OC | 73* | 16 | 92*[fluorescence artefact?] | 18 | -11
COC(=O)C1=C(C)N(CCCC(=O)O)C(=O)NC1c1cc2c(cc1[N+](=O)[O-])OCO2 (centres undefined) | -10 | 50 | 21 | 4 | -3
COc1ccc(CC(=O)N2CCc3cc(OC)c(OC)cc3C2O)cc1OC (centres undefined) | -20 | 5 | -2 | . | .
O=C1CC(c2ccco2)CC(O)=C1C=NCCN1CCN(C(=S)Nc2ccccc2)CC1 (centres undefined) | -50 | 51* | -7 | . | .
O=C(CN1CCOCC1)N/N=C/c1ccc(-c2cccc(Cl)c2Cl)o1 | -2 | 21 | 77* | . | .
O=C(CSc1ccccn1)N/N=C/c1cc([N+](=O)[O-])ccc1O | -63 | -53 | -4 | . | .
O=C(NCC1CC1)c1ccc(Nc2nc3ccc(Br)cc3[nH]2)cc1 | 13 | 52* | 35 | 0 | -8
CCc1ccc(N(C(=O)c2ccco2)C(C(=O)NC2CCCC2)c2ccco2)cc1 (centres undefined) | -2 | -3 | -4 | -1 | -3
O=C(NC(=S)Nc1nc2c(s1)CSc1ccccc1-2)c1ccccc1 | -18 | 73* | 7 | -1 | -34
CNC(=O)CC1C(=O)N(c2ccc(OC)cc2)C(=S)N1NC(=O)c1cccc(F)c1 (centres undefined) | 99* | -3 | -3 | . | .
O=C(O)/C(=C\c1cccc([N+](=O)[O-])c1)c1ccc(S(=O)(=O)N2CCCCC2)s1 | 4 | 44 | 11 | . | .
Cc1cc(C(=O)Nc2sc3c(c2C#N)CCC3)no1 | -15 | . | -7 | -2 | -21
C/C(=N\Nc1nc2c(s1)CCCC2)c1ccccc1 | 20 | 28 | 80*[fluorescence artefact?] | 0 | -30
CCN=C1SC(CC(=O)Nc2ccccc2OCC)C(=O)N1CC (centres undefined) | -1 | -18 | -12 | 0 | 0

Screens (PubChem)
